Holding throughout (conditions): mRNA level, 48 h; actives raise or lower the signal
Read-out in assay [1]: Cytochrome P450 (CYP2B6), CYP2B6 (gene 1555)
Put plainly: LTEA_HepaRG_CYP2B6: Life Technologies and Expression Analysis (LTEA) Assay for Cytochrome P450 (CYP2B6) using HepaRG (AID 2283481). In a few lines:
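Human HepaRG, 48 h dosing, 0.5% DMSO vehicle, top dose 100 uM. CYP2B6 transcript by qRT-PCR, housekeeping-normalized, bidirectional curve fit.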

Read-out in the next assay: CYP2C8 (gene 1558)
Kind of assay: LTEA_HepaRG_CYP2C8: Life Technologies and Expression Analysis (LTEA) Assay for CYP2C8 using HepaRG (AID 2283483). In a few lines: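 HepaRG (human liver line), 48 h chemical exposure, 8-pt half-log series from 100 uM, 0.5% DMSO vehicle. Readout: CYP2C8 transcript by qRT-PCR, housekeeping-normalized. Bidirectional fit vs DMSO baseline.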

Read-out in another assay: CYP2C9 (gene 1559)
Kind of assay: LTEA_HepaRG_CYP2C9: Life Technologies and Expression Analysis (LTEA) Assay for CYP2C9 using HepaRG (AID 2283484). In short, it runs like this: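 HepaRG, 48 h dosing, 8-pt half-log series, top 100 uM, 0.5% DMSO vehicle. Read-out: CYP2C9 transcript by TaqMan qRT-PCR, housekeeping-normalized (ACTB/GAPDH/POLR2A). Gain or loss fitted vs DMSO baseline.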

Read-out in the next assay: CYP2E1 (gene 1571)
Kind of assay: LTEA_HepaRG_CYP2E1: Life Technologies and Expression Analysis (LTEA) Assay for CYP2E1 using HepaRG (AID 2283485). In short, it runs like this: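 Readout is qRT-PCR of CYP2E1 mRNA, normalized to three housekeeping genes and fitted bidirectionally against 0.5% DMSO. HepaRG cells were dosed 48 h at eight concentrations, highest 100 uM with half-log dilutions.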

Read-out in the next assay: CYP4A11 (gene 1579)
Kind of assay: LTEA_HepaRG_CYP4A11: Life Technologies and Expression Analysis (LTEA) Assay for CYP4A11 using HepaRG (AID 2283486). In a few lines: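 Human hepatic HepaRG cultures receive duplicate 48 h exposures across a concentration-response series topping at 100 uM. Expression changes in CYP4A11 are measured by qRT-PCR relative to DMSO controls.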

Read-out in assay [2]: Cytochrome P450 3A4 (Homo sapiens) (UniProt P08684)
Kind of assay: LTEA_HepaRG_CYP3A4: Life Technologies and Expression Analysis (LTEA) Assay for CYP3A4 using HepaRG (AID 2283487). In a few lines: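 HepaRG, 48 h exposure, 8-pt CRC from 100 uM (half-log), 0.5% DMSO, duplicates; serum-free induction medium. Readout: CYP3A4 mRNA, qRT-PCR, ACTB/GAPDH/POLR2A normalization. Bidirectional fit vs DMSO.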

Read-out in assay [3]: DNA damage-inducible transcript 3 (DDIT3), DDIT3 (gene 1649)
Put plainly: LTEA_HepaRG_DDIT3: Life Technologies and Expression Analysis (LTEA) Assay for DNA damage-inducible transcript 3 (DDIT3) using HepaRG (AID 2283488). In short, it runs like this: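 Cells are human HepaRG liver cells treated for 48 h with eight half-log concentrations up to 100 uM in 0.5% DMSO. Transcript levels come from qRT-PCR normalized to three housekeeping genes, with activity fitted in both directions relative to vehicle.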

Read-out in assay [4]: Pro-epidermal growth factor (Homo sapiens) (UniProt P01133)
Put plainly: LTEA_HepaRG_EGF: Life Technologies and Expression Analysis (LTEA) Assay for Epidermal growth factor (EGF) using HepaRG (AID 2283489). In short, it runs like this: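 Concentration-response mRNA assay: HepaRG cells dosed 48 h (max 100 uM, 0.5% DMSO), EGF measured by qRT-PCR and normalized to ACTB/GAPDH/POLR2A.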

Read-out in assay [5]: Early growth response protein 1 (EGR1) transcription factor, EGR1 (gene 1958)
Kind of assay: LTEA_HepaRG_EGR1: Life Technologies and Expression Analysis (LTEA) Assay for Early growth response protein 1 (EGR1) transcription factor using HepaRG (AID 2283490). In a few lines: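 HepaRG, 48 h exposure, 8-pt half-log series from 100 uM, 0.5% DMSO vehicle; EGR1 transcript by TaqMan qRT-PCR (Fluidigm array), housekeeping-normalized; bidirectional fit relative to DMSO baseline.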

Read-out in assay [6]: Cytochrome P450 3A7 (Homo sapiens) (UniProt P24462)
Kind of assay: LTEA_HepaRG_CYP3A7: Life Technologies and Expression Analysis (LTEA) Assay for CYP3A7 using HepaRG (AID 2283492). In a few lines:
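qRT-PCR of CYP3A7 in HepaRG lysates after 48 h treatment; concentration-response (8 points, max 100 uM) analysed bidirectionally relative to 0.5% DMSO controls.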

Read-out in a further assay: CYP3A5 (gene 1577)
Put plainly: LTEA_HepaRG_CYP3A5: Life Technologies and Expression Analysis (LTEA) Assay for CYP3A5 using HepaRG (AID 2283493). In a few lines:
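Human HepaRG hepatic cells receive 48 h chemical treatment at eight concentrations (half-log steps from 100 uM) in 0.5% DMSO. Expression of CYP3A5 is quantified by Fluidigm qRT-PCR and normalized to three reference genes.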

Read-out in assay [7]: Fatty Acid-Binding Protein 1 (FABP1), FABP1 (gene 2168)
Kind of assay: LTEA_HepaRG_FABP1: Life Technologies and Expression Analysis (LTEA) Assay for Fatty Acid-Binding Protein 1 (FABP1) using HepaRG (AID 2283494). In a few lines: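 qRT-PCR readout of FABP1 transcript (normalized to three housekeeping genes) after 48 h chemical exposure of HepaRG cells; eight concentrations, half-log steps, max 100 uM, 0.5% DMSO vehicle; gain or loss fitted relative to DMSO baseline.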

Read-out in assay [8]: Cytochrome P450 4A22 (Homo sapiens) (UniProt Q5TCH4)
Kind of assay: LTEA_HepaRG_CYP4A22: Life Technologies and Expression Analysis (LTEA) Assay for Cytochrome P450 4A22 (CYP4A22) using HepaRG (AID 2283495). In a few lines: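 Concentration-response (8 points, max 100 uM, 0.5% DMSO) in human HepaRG liver cells after 48 h exposure. CYP4A22 mRNA by TaqMan qRT-PCR with housekeeping-gene normalization.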

Read-out in assay [9]: Cytochrome P450 7A1 (Homo sapiens) (UniProt P22680)
Kind of assay: LTEA_HepaRG_CYP7A1: Life Technologies and Expression Analysis (LTEA) Assay for Cytochrome P450 7A1 (CYP7A1) using HepaRG (AID 2283496). In a few lines: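 HepaRG, 48 h exposure, 8-pt half-log series from 100 uM, 0.5% DMSO vehicle, duplicates. Readout: TaqMan qRT-PCR mRNA vs three housekeeping genes; bidirectional curve fit against DMSO baseline.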

Read-out in assay [10]: Glutamate-cysteine ligase catalytic (GCLC), GCLC (gene 2729)
Kind of assay: LTEA_HepaRG_GCLC: Life Technologies and Expression Analysis (LTEA) Assay for Glutamate-cysteine ligase catalytic (GCLC) using HepaRG (AID 2283498). In short, it runs like this:
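HepaRG, 48 h exposure, 8-pt half-log series from 100 uM, 0.5% DMSO vehicle; TaqMan qRT-PCR for GCLC mRNA, housekeeping-normalized; bidirectional curve fit vs DMSO baseline.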

Read-out in assay [11]: growth arrest and DNA damage 45 (GADD45G), GADD45G (gene 10912)
Kind of assay: LTEA_HepaRG_GADD45G: Life Technologies and Expression Analysis (LTEA) Assay for growth arrest and DNA damage 45 (GADD45G) using HepaRG (AID 2283499). In short, it runs like this: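 Concentration-response in HepaRG: 48 h dosing, 0.5% DMSO, highest level 100 uM. GADD45G expression by qRT-PCR, normalised to endogenous controls; bidirectional fit to DMSO.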

Read-out in assay [12]: Glutamate-cysteine ligase regulatory (GCLM), GCLM (gene 2730)
Kind of assay: LTEA_HepaRG_GCLM: Life Technologies and Expression Analysis (LTEA) Assay for Glutamate-cysteine ligase regulatory (GCLM) using HepaRG (AID 2283500). In a few lines: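 Endpoint is GCLM transcript level by qRT-PCR, normalized to three housekeeping genes, after 48 h chemical exposure of human HepaRG cells (0.5% DMSO vehicle, top 100 uM, half-log dilutions). Fitting was bidirectional relative to DMSO.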

Read-out in assay [13]: Glutathione S-Transferase (GSTA2), GSTA2 (gene 2939)
Put plainly: LTEA_HepaRG_GSTA2: Life Technologies and Expression Analysis (LTEA) Assay for Glutathione S-Transferase (GSTA2) using HepaRG (AID 2283497). In a few lines:
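qRT-PCR readout of GSTA2 transcript, normalized to three housekeeping genes, fitted bidirectionally against 0.5% DMSO baseline. Differentiated HepaRG cells received compound for 48 h at 8 concentrations (top 100 uM, half-log steps).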

Activity calls are given as the source filed them. The calls were made as follows: active = hit-call score of the fitted dose curve at least 0.9, where 1 is the maximum; inactive = score below 0.9.

Chain of Cytochrome P450 3A4 (Homo sapiens) (P08684 whole entry, looked up): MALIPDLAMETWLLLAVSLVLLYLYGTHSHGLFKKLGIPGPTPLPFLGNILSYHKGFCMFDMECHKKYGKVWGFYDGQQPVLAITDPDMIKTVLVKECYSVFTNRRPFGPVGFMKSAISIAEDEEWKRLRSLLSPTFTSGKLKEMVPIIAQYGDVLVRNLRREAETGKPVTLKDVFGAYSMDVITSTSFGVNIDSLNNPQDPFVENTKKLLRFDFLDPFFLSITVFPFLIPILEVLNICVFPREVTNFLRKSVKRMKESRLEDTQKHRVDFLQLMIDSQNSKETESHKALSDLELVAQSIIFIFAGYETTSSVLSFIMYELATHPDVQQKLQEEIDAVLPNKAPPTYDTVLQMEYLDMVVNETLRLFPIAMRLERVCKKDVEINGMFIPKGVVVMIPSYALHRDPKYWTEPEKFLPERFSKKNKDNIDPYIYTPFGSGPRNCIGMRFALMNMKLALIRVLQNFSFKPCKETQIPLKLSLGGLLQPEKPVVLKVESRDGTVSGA
Chain of Cytochrome P450 3A7 (Homo sapiens) (P24462 whole entry, looked up): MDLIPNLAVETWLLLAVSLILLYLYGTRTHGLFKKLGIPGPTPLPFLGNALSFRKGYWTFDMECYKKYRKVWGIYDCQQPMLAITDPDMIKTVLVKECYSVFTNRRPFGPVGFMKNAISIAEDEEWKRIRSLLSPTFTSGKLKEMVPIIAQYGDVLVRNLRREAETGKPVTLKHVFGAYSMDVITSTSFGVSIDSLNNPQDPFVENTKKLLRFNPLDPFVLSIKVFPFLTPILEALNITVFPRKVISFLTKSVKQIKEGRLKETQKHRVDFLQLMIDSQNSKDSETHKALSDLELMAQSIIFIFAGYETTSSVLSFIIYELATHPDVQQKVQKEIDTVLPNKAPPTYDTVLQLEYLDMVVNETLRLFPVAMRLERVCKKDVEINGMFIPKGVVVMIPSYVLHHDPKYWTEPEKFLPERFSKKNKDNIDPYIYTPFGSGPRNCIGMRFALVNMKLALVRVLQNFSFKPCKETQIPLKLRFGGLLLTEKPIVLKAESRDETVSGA

With `COC(=O)N(OC)c1ccccc1COc1ccn(-c2ccc(Cl)cc2)n1`, the AC50 in assay [1] was 78.1 µM (active); in the assay with CYP2C8 (gene 1558) it was 77.9 µM (active); with CYP2C9 (gene 1559), 74.7 µM (active); with CYP2E1 (gene 1571) it was 34.1 µM (active); in assay [2], 78.5 µM (active); in assay [3], 60.9 µM (active). Besides, the AC50 in assay [4] was 12.1 µM (active); in [6], 74 µM (active); with CYP3A5 (gene 1577) it was 87 µM (active); in assay [7], 80.4 µM (active); in [8], 15.8 µM (active); in assay [9], 71.9 µM (active). Besides, the figures for the AC50 in assay [10], in [11] and in [12] were 80.8 µM (active), 79.5 µM (active) and 50 µM (active), respectively. Further, the compound was called inactive (in the assay with CYP4A11 (gene 1579); in assay [5]).

For `O=C(O)COc1nc(Cl)c(Cl)cc1Cl`, the half-maximal activity concentration (AC50) in [1] is 51 µM (active). For the same compound, the result (in the assay with CYP2C8 (gene 1558); in the assay with CYP2C9 (gene 1559); with CYP2E1 (gene 1571); with CYP4A11 (gene 1579); in assay [2]; in assay [3]) was inactive. Further, the call (in [4]; in assay [5]; with CYP3A5 (gene 1577); in assay [7]; in assay [8]; in [9]) was inactive. Further, the outcome in assay [13], in [10], in assay [11] and in assay [12] was inactive.

For the compound `O=C(Nc1ccccc1)Nc1ccnc(Cl)c1`, the concentration at half-maximal activity (AC50) was 88.4 µM (active) in assay [1]; 75.6 µM (active) in the assay with CYP2C9 (gene 1559); 25.4 µM (active) with CYP2E1 (gene 1571); 36.6 µM (active) with CYP4A11 (gene 1579); 70.8 µM (active) in [2]; 84.6 µM (active) in [5]. For the same compound, the concentration at half-maximal activity (AC50) with CYP3A5 (gene 1577) is 49.1 µM (active); in assay [7], 71.3 µM (active); in assay [8], 28.4 µM (active); in [9], 81.3 µM (active); in assay [13] it was 24.9 µM (active); in [10] it was 83 µM (active). The AC50 in [12] is 84.8 µM (active). Also, the result (with CYP2C8 (gene 1558); in assay [3]; in assay [4]; in assay [6]; in [11]) was inactive.

As to `N#Cc1nn(-c2c(Cl)cc(C(F)(F)F)cc2Cl)c(N)c1S(=O)C(F)(F)F` (centres undefined), the concentration at half-maximal activity (AC50) is 28.9 µM (active) in assay [1]; 33 µM (active) with CYP2C8 (gene 1558); 34.9 µM (active) with CYP2C9 (gene 1559); 12.9 µM (active) in the assay with CYP2E1 (gene 1571); 24.6 µM (active) with CYP4A11 (gene 1579); 32.6 µM (active) in assay [2]. Further, the AC50 in assay [3] was 30.2 µM (active); in [5] it was 13.2 µM (active); in assay [7] it was 24.1 µM (active); in assay [8], 26.2 µM (active); in assay [9], 35 µM (active); in assay [11] it was 31.5 µM (active). In addition, the AC50 in [12] was 29.1 µM (active). Further, the compound was classed as inactive (in the assay with CYP3A5 (gene 1577); in assay [10]).

In the case of `CCOc1cc(Oc2ccc(C(F)(F)F)cc2Cl)ccc1[N+](=O)[O-]`, the AC50 in assay [1] was 34.4 µM (active); with CYP2C8 (gene 1558) it was 74.2 µM (active); with CYP2C9 (gene 1559) it was 35.7 µM (active); with CYP2E1 (gene 1571), 24.8 µM (active); with CYP4A11 (gene 1579) it was 41.6 µM (active); in assay [2] it was 12.2 µM (active). Besides, the half-maximal activity concentration (AC50) in [3] is 78 µM (active); in assay [4], 10.5 µM (active); in assay [6], 75.8 µM (active); in assay [7], 30.4 µM (active); in assay [8], 39.1 µM (active); in [9], 34.8 µM (active). The AC50 in assay [12] was 50 µM (active). Besides, the compound was called inactive (in assay [5]; with CYP3A5 (gene 1577); in assay [10]; in assay [11]).

What is called AC50 is the concentration at which the activity in the assay is half-maximal.

(Values after PubChem BioAssay (EPA / NIEHS).)
